Sampled rows, rich in hits. Any-hit rate of the full collection: about 4%.
GBA activity: human lysosomal glucosylceramidase modulation | P04062 | purified enzyme, resorufin glucoside fluorescence (screen aimed at inhibitors), 20 min | Potency, µM | hit rate 1.1% among 48,000; in the data active = potency below about 15 µM; inconclusive = mostly about 16 µM to 33 µM;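 also: the screen sought inhibitors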
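Wild-type enzyme at 0.2 nM final in 50mM citric acid/KH2PO4, 10mM sodium taurocholate, 0.01% tween-20, pH 5.9, with resorufin beta-D-glucopyranoside at 30 uM final. Compounds titrated, 20 min at RT, red fluorescence read; AC50 from titration.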
HEK293 cAMP ctrl: counter-screen for TSHR agonists: cAMP increase in parental HEK293. Potency, µM (top dose mostly 57.1 µM), actives largely listed as activators. hit rate 2.5% among 73,000. parental HEK293 CNG cAMP sensor, membrane potential fluorescence; also: nearly all actives have a fitted effect of over 55% in size
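Parental HEK 293 cells stably expressing a cAMP-gated CNG channel were loaded with membrane potential dye containing 100 uM RO 20-1724 for 60 min. Compound added for 30 min; depolarization read as fluorescence intensity at 590 nm.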
Caspase-7 inhib: allosteric or competitive inhibitors of human caspase-7. P55210. recombinant caspase-7, Ac-DEVD-AFC fluorescence rate. Potency, µM (titrated, usually from 57.5 µM), actives largely listed as inhibitors. hit rate 0.02% among 75,000. AID 889; active = well fitted inhibition curve with a large enough effect in the main read-out, with a control signal flat, not every such curve was filed as active; inconclusive = small, poorly fitted or top-dose-only effect, or a change in a side signal
Bst PK mod: modulators of Bacillus stearothermophilus pyruvate kinase | purified pyruvate kinase, luminescence ATP production; ribose 5-phosphate activator present at AC10 | Potency, µM | hit rate 1.2% among 51,000; in the data active = potency below about 11 µM; inconclusive = mostly about 12 µM to 25 µM;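 the screen sought inhibitors and activators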
TSHR agonist: agonists of human thyroid stimulating hormone receptor. P16473. HEK293-CNG-TSHR cells (CNG channel as cAMP sensor), membrane potential dye, cAMP. Potency, µM (series often up to 57.1 µM), actives largely listed as activators. hit rate 0.48% among 73,000; active = well fitted activation curve with a large enough effect in the main read-out, with a control signal flat, not every such curve was filed as active; inconclusive = small, poorly fitted or top-dose-only effect, or a change in a side signal; inactive = no such curve, though single readings can be large or run the other way; reference of the percent scale not stated here;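 also: the control signal comes from parental cells without the receptor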
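HEK 293 cells stably expressing TSHR and a modified CNG channel, with CNG-only parental cells as counterscreen, were preloaded 60 min at room temperature with membrane potential dye containing 100 uM RO 20-1724. Compound exposure was 30 min, and depolarization was read as fluorescence at 590 nm.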
Caspase-1 inhib: allosteric or competitive inhibitors of human caspase-1 | P29466 | Caspase-1 enzyme, Ac-WEHD-AFC fluorogenic rate | Potency, µM (doses to about 57.5 µM), actives largely listed as inhibitors | hit rate 0.03% among 75,000
Of the large screens only hits and unclear results are named; the others gave an inactive call. Unless noted, calls follow the shape of the dose curve; as a rule, active = well fitted curve in the direction sought with a large enough effect; inconclusive = small, poorly fitted or top-dose-only effect, or another doubt; inactive = no such curve, though single readings can be large; an effect the other way counts as inactive or inconclusive.

COc1ccc(CCCO[C@@H](Cn2ccnc2)c2ccc(OC)cc2)cc1	HEK293 cAMP ctrl 32µM, TSHR agonist inconclusive (no result: GBA activity, Bst PK mod)
CCOc1ccc(C(=O)NCCCn2ccnc2)cc1	GBA activity inconclusive
CCCCOCCOCCOCc1cc2c(cc1CCC)OCO2	HEK293 cAMP ctrl 32µM, TSHR agonist inconclusive (no result: GBA activity, Bst PK mod)
Nc1ccc(S(=O)(=O)NCc2nccs2)cc1	none (no result: GBA activity, Bst PK mod)
COC(=O)[C@@H]1C[C@H]1[C@@H](NC(=O)Oc1ccc(F)cc1)c1ccccc1	HEK293 cAMP ctrl 10µM, TSHR agonist inconclusive (no result: GBA activity, Bst PK mod)
COc1ccc(-c2cc(C(F)(F)F)nc(NCc3ccco3)n2)cc1OC	HEK293 cAMP ctrl 10µM, TSHR agonist inconclusive
c1nc(NC2CCNCC2)c2cc(-c3ccoc3)ccc2n1	HEK293 cAMP ctrl inconclusive, TSHR agonist inconclusive (no result: GBA activity, Bst PK mod)
Cc1nc(N2CCOCC2)c2cc(-c3ccccc3)sc2n1	HEK293 cAMP ctrl 25µM, Bst PK mod inconclusive, TSHR agonist inconclusive (no result: GBA activity)
CCC1CCCCN1C(=O)COC(=O)c1cc2ccccc2cc1O (stereo unspecified)	HEK293 cAMP ctrl 32µM, TSHR agonist inconclusive
CCOc1c(OC)cccc1C1CC(=O)Nc2cc3c(cc21)OCCO3 (stereo unspecified)	TSHR agonist 25µM (no result: GBA activity, Bst PK mod)
COC(=O)[C@@H]1C[C@H]1[C@@H](NC(=O)c1ccccc1)c1ccccc1	HEK293 cAMP ctrl 25µM, TSHR agonist inconclusive (no result: GBA activity, Bst PK mod)
COc1ccc(-c2nnc3sc(-c4cccs4)nn23)cc1OC	Bst PK mod 2.6
COCCNC(=O)C(c1cccs1)N(C(=O)Cn1nnc2ccccc21)c1ccccc1 (stereo unspecified)	none
O=C(Nc1cccnc1)Nc1ccc(Br)cc1Cl	none (no result: GBA activity)
O=C1C(Cl)=C(NCCCN2CCOCC2)C(=O)N1CCc1ccccc1	GBA activity 11
O=c1cnc2cncnc2n1Cc1ccccc1Cl	TSHR agonist 32µM (no result: GBA activity, Bst PK mod)
O=C(c1ccc(N2CN(C(=O)c3ccco3)c3nc4ccccc4nc32)cc1)N1CCOCC1	TSHR agonist 1.3µM (no result: Bst PK mod)
COc1ccc(CNC(=O)c2cc(-c3ccccc3OC)on2)cc1	GBA activity 11
CCOC(=O)c1cnc2c(C)cccc2c1NCc1ccco1	HEK293 cAMP ctrl 25µM, TSHR agonist inconclusive (no result: GBA activity, Bst PK mod)
O=C(NCCN1CCOCC1)c1ccc2c(c1)ncn2C1CCCCC1	GBA activity 15
COc1cc(OC)cc([C@H](CNc2ncnc3c2ncn3[C@@H]2O[C@@H](CO)[C@H](O)[C@@H]2O)c2ccccc2C)c1	none (no result: GBA activity, Caspase-7 inhib, Bst PK mod, TSHR agonist, Caspase-1 inhib)
O=C(NC1CCN(Cc2ccccc2)CC1)c1ccc(-n2c(=O)c(=O)[nH]c3ccccc32)cc1	TSHR agonist inconclusive, Caspase-1 inhib inconclusive (no result: GBA activity, Bst PK mod)
Fc1ccc(C(c2nnnn2C2CCCC2)N2CCN(Cc3ccncc3)CC2)cc1 (stereo unspecified)	none
COc1ccccc1-c1cc(C(=O)NCc2ccc(F)cc2)no1	GBA activity 9.9
CN1CCN(c2ccc3nc(-c4ccc5nc(-c6ccc(O)cc6)[nH]c5c4)[nH]c3c2)CC1	none (no result: GBA activity, Bst PK mod)
CC(C)C(c1nnnn1Cc1ccc(F)cc1)N1CCN(Cc2ccc3c(c2)OCO3)CC1 (stereo unspecified)	none
COCCn1nnnc1C(c1ccc(Cl)cc1)N1CCSCC1 (stereo unspecified)	HEK293 cAMP ctrl 16µM, TSHR agonist inconclusive
C[C@@]12CC[C@@H]3[C@H](CCC4=CC(=O)CC[C@]43C)[C@@H]1CC[C@@H]2C(=O)COS(=O)(=O)c1ccc(Br)cc1	none (no result: GBA activity, Bst PK mod)
Cc1c(Cl)cccc1NC(=O)C[C@H]1Sc2ccccc2NC1=O	none (no result: GBA activity, Bst PK mod)
CCOc1ccc(CSC2=NCCN2)cc1Cl	GBA activity 8.4
COc1ccc(-c2noc(CSc3nc(-c4ccccc4)cc(=O)[nH]3)n2)cc1OC	TSHR agonist 16µM
Cc1ccc(/C=N/c2sc3c(c2C#N)CCCCC3)o1	GBA activity inconclusive, Caspase-1 inhib inconclusive
COc1ccccc1CNc1ncnc2ccc(-c3ccccc3OC)cc12	TSHR agonist 13µM (no result: GBA activity, Bst PK mod)
COc1ccc(NC(=O)Nc2cccc(OC)c2)cc1	HEK293 cAMP ctrl inconclusive, TSHR agonist inconclusive (no result: GBA activity, Bst PK mod)
C1CCCNCC1	none (no result: GBA activity, Bst PK mod)
O=C(CSc1nnc(-c2ccc(Cl)s2)o1)N1CCCc2ccccc21	HEK293 cAMP ctrl 4µM, TSHR agonist inconclusive
COc1cc2nc(N3CC=[N+](C(=O)c4ccco4)CC3)nc(N)c2cc1OC	none (no result: GBA activity, Bst PK mod)
Cc1ccco1	none (no result: GBA activity, Bst PK mod)
O=C(COc1ccccc1)Nc1nc(-c2cccs2)cs1	HEK293 cAMP ctrl 25µM, TSHR agonist inconclusive (no result: Bst PK mod)
COc1ccc(-c2noc(CCC(=O)NCCN(C)Cc3ccccc3)n2)cc1	HEK293 cAMP ctrl inconclusive, TSHR agonist inconclusive (no result: GBA activity)
C=C/C1=C/Cc2ccccc2C(C[N+](=O)[O-])C(C(=O)OC)(C(=O)OC)C1 (stereo unspecified)	HEK293 cAMP ctrl inconclusive, TSHR agonist inconclusive (no result: GBA activity, Bst PK mod)
COc1ccccc1-n1cnnc1SCC(=O)c1cc(C)n(Cc2cccs2)c1C	HEK293 cAMP ctrl 32µM, TSHR agonist inconclusive (no result: GBA activity)
Cc1nc2cnc(N(C)C)nc2n(CCc2ccccc2)c1=O	HEK293 cAMP ctrl 16µM, Caspase-7 inhib inconclusive, TSHR agonist inconclusive, Caspase-1 inhib inconclusive (no result: GBA activity, Bst PK mod)
C[C@H](NC(=O)c1ccc(Cl)c(Cl)c1)c1ccc(-c2ccccc2)cc1	none (no result: GBA activity, Bst PK mod)
Cc1nnc(SCC(=O)N2CCOCC2)c2ccccc12	none (no result: GBA activity, HEK293 cAMP ctrl, Caspase-7 inhib, TSHR agonist, Caspase-1 inhib)
CCOC(=O)Cn1nc(-c2ccc(Cl)cc2)cc1N	HEK293 cAMP ctrl inconclusive, Bst PK mod 5.8, TSHR agonist inconclusive
Cc1nc2ccccc2nc1-c1ccc(N=[N+]([O-])c2ccc(-c3nc4ccccc4nc3C)cc2)cc1	none (no result: GBA activity, Bst PK mod)
CCC(c1nnnn1Cc1ccc2c(c1)OCO2)N1CCN(c2ccc(OC)cc2)CC1 (stereo unspecified)	HEK293 cAMP ctrl inconclusive, TSHR agonist inconclusive
